Results on 15 molecules are retold here after PubChem BioAssay.

One assay concerns the target Albumin (Bos taurus) (UniProt P02769). Put plainly: bovine serum albumin binders on microarray, profiling panel, artefact control for SMM control protein annotation, biochemical, small-molecule microarray, Alexa647 label, 635/667 nm fluorescence (AID 1118).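 Note: score merges 667 nm emission intensity and signal-to-noise per printed compound spot.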 The conditions noted are these: BSA-A647 binding, fluorescence 635 nm, higher = more signal.
Assay [1] in a line: small-molecule microarray binders of probe aXIP, primary screen, biochemical, NeuroSMM set, 635/667 nm fluorescence (AID 1119).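 Note: probe is the protein aXip251-270 applied at 1 µg/mL to compound-printed slides; binding of probe to printed compounds measured as 667 nm fluorescence plus signal to noise.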 The note with it: higher = more signal, called active from +8 up or from −8 down.
A short description of assay [2]: small-molecule binders of probe aNOTCH3, primary screen, biochemical, small-molecule microarray, 635/667 nm fluorescence (AID 1120).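 Note: probe is a biotin-tagged antibody raised against NOTCH3 rather than NOTCH3 protein; score merges spot fluorescence near 667 nm with spot signal to noise.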 The note with it: higher = more signal.
Assay [3] is described as follows: small-molecule binders of probe aNOTCH2, primary screen, biochemical, small-molecule microarray, 635/667 nm fluorescence (AID 1121).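 Note: score merges feature fluorescence read at 667 nm with its signal to noise.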 The conditions noted are these: higher = more signal.
Assay [4] concerns the target Carbonic anhydrase 2 (Homo sapiens) (UniProt P00918). As to the kind of experiment: CAII small-molecule binders, profiling panel, biochemical, small-molecule microarray, Alexa647-labelled CAII (AID 1122). The note with it: CAII-A647 binding fluorescence, higher = more signal.
Assay [5] in a line: COS7 lysate on small-molecule microarray, probe aHis, 635 nm (AID 1123).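 Note: z-score combines 667nm fluorescence intensity with signal-to-noise per printed compound spot.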 The note with it: COS7 cell lysate, fluorescence, higher = more signal.
A short description of assay [6]: compound binding in COS7 lysate, probe aLAP1, primary screen, cell lysate, small-molecule microarray (AID 1124).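 Note: lysate comes from COS7 cells expressing LAP1 and is applied at 0.3 µg/mL; score merges spot fluorescence near 667 nm with signal-to-noise over triplicate slides.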 The conditions noted are these: probe aLAP1, fluorescence, higher = more signal.
The subject of the next assay is Sam68 (KHDRBS1). As to the kind of experiment: Sam68 small-molecule binders, primary screen, biochemical, small-molecule microarray, 635 nm fluorescence (AID 1125).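 Note: score merges 667 nm channel intensity with signal to noise over triplicate slides.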 The note with it: small-molecule microarray binding, higher = more signal.
Assay [7] has as its system Chordin-like protein 2 (CHRDL2). Put plainly: CHRDL2 small-molecule binders, primary screen, biochemical, small-molecule microarray, 635 nm fluorescence (AID 1126).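 Note: printed compound slides probed with Chrdl2 protein at 4 µg/mL for 1 h at 4 C; score merges 667 nm emission intensity with signal to noise over three replicate slides.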 The conditions noted are these: small-molecule microarray binding, fluorescence 635 nm; higher = more signal.
In assay [8] the target is Concanavalin-A (Canavalia ensiformis) (UniProt P02866). As to the kind of experiment: ConA small-molecule binders, primary screen, artefact control for SMM control protein annotation, biochemical, small-molecule microarray, Alexa647 label, 635 nm (AID 1127).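 Note: z combines 667 nm emission intensity with signal-to-noise across three replicate slides.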 The conditions noted are these: ConA-A647 binding fluorescence, higher = more signal.
Chain of Concanavalin-A (Canavalia ensiformis) (P02866 whole entry, looked up): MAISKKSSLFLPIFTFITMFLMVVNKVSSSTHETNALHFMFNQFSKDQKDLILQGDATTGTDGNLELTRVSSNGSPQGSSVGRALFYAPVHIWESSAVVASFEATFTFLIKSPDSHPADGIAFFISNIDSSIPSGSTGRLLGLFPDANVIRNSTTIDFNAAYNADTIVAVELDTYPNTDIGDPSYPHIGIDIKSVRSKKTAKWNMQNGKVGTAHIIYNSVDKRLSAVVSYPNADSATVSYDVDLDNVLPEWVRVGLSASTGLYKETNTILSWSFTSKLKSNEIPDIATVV

Each structure is given as a SMILES string. Calls of active or inactive are those of the source.

Chain of Albumin (Bos taurus) (P02769 whole entry, looked up): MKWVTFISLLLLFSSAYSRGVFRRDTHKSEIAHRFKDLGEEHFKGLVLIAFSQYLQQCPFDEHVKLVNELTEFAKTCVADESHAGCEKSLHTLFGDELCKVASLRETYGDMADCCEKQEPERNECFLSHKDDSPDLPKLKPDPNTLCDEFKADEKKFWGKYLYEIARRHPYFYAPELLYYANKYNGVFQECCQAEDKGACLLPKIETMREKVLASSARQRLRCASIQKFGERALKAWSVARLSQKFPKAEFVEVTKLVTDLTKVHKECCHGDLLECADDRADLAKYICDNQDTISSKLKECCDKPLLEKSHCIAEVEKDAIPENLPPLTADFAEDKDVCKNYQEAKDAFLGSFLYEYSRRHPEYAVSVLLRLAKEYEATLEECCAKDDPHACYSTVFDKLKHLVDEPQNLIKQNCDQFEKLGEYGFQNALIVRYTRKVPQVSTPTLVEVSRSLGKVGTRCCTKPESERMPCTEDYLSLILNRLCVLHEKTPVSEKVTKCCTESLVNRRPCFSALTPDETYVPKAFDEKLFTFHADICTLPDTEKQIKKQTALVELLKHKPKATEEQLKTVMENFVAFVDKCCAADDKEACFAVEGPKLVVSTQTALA

Turning to `COCCOC(=O)N1C(=O)[C@@]2(c3ccccc31)[C@H](C(=O)Nc1nc3ccccc3s1)[C@H]1C(=O)O[C@H](c3ccccc3)[C@H](c3ccccc3)N1[C@@H]2c1ccccc1OCCO`, the composite z-score is 0.0171 with Albumin (Bos taurus); 0.291 in assay [2]; -0.0684 in assay [3]; 0.526 in [4]; 1.54 in assay [5]; 1.63 in assay [6]. Further, the composite z-score came out at 1.3 in the assay on Sam68 (KHDRBS1), 0.145 in assay [7] and 1.08 in assay [8]. The composite Z-score in assay [1] was 0.0308 (inactive).
Turning to `O=C1O[C@H](c2ccccc2)[C@H](c2ccccc2)N2[C@H]1[C@@H](C(=O)O)[C@]1(C(=O)Nc3ccc(C#CC4(O)CCCCCC4)cc31)[C@H]2c1ccccc1OCCO`, the composite z-score worked out at 0.9 with Albumin (Bos taurus); 0.451 in assay [2]; 0.0979 in assay [3]; 0.487 in assay [4]; 1.27 in assay [5]; 0.774 in assay [6]. Also, the composite z-score was 1.32 in the assay with Sam68 (KHDRBS1), 0.0298 in [7] and 1.14 in [8]. Also, the composite Z-score in assay [1] was 0.0463 (inactive).
For the molecule `CC(C)N1C(=O)[C@@]2(Cc3ccccc31)c1ccccc1C(=O)N(Cc1ccccc1C(F)(F)F)[C@H]2c1ccc(CO)cc1`, the composite z-score with Albumin (Bos taurus) is -0.832; in assay [2], -0.374; in [3], 0.0015; in assay [4], 0.754; in assay [5] it was -0.011; in assay [6], 0.739. Besides, the composite z-score in the assay with Sam68 (KHDRBS1) was determined as 1.01; in assay [7] it was 1.14; in assay [8] it was 1.1. In addition, in [1], the composite Z-score is 0.795 (inactive).
With `C=CCOC(=O)[C@H]1[C@@H]2C(=O)O[C@@H](c3ccccc3)[C@@H](c3ccccc3)N2[C@@H](c2ccc(OCCOC(=O)[C@H]3C[C@H]4C(=O)NCC(=O)N4[C@H]3c3cccc(OCCO)c3)cc2)[C@]12C(=O)Nc1ccc(I)cc12`, the composite z-score is -0.0037 with Albumin (Bos taurus); 0.138 in assay [2]; -0.125 in [3]; 0.567 in assay [4]; 2.2 in assay [5]; 0.692 in [6]. The results for the composite z-score (with Sam68 (KHDRBS1); in assay [7]; in [8]) were 1.29, 0.866 and 1.14, respectively. In addition, the composite Z-score in assay [1] is 0.642 (inactive).
Regarding `COC(=O)[C@@]1(Cc2ccccc2)[C@H]2c3cc(C(=O)N(C)C)n(Cc4nc5ccccc5[nH]4)c3C[C@H]2CN1C(=O)c1ccccc1`, the composite z-score stood at 1.01 with Albumin (Bos taurus); 0.266 in assay [2]; 0.0576 in assay [3]; 0.826 in assay [4]; 3.44 in assay [5]; 0.972 in assay [6]. Further, the composite z-score was 1.24 with Sam68 (KHDRBS1), -0.538 in assay [7] and 1.09 in assay [8]. Besides, the composite Z-score in assay [1] was 0.0729 (inactive).
In the case of `OCCCc1cc[n+](Cc2cc3c(cc2Br)OCO3)cc1`, the composite z-score was 0.038 with Albumin (Bos taurus); 0.0785 in assay [2]; -0.112 in assay [3]; -0.213 in [4]; -0.608 in assay [5]; 0.324 in [6]. Besides, the composite z-score is -0.724 in the assay with Sam68 (KHDRBS1), -0.418 in [7] and -1.9 in assay [8]. The composite Z-score in [1] was -0.0354 (inactive).
For the molecule `COc1ccc([Si](C)(C)[C@H]2[C@H](CC(=O)N(CCO)Cc3ccccc3)O[C@@]3(C(=O)N(Cc4cccc(N5CCCCC5=O)c4)c4ccccc43)[C@@H]2C)cc1`, the composite z-score in the assay with Albumin (Bos taurus) is 0.124; in assay [2], 0.401; in assay [3], -0.131; in [4] it was 0.235; in assay [5] it was 0.681; in assay [6] it was 0.825. The composite z-score came to 0.732 in the assay with Sam68 (KHDRBS1), 0.877 in assay [7] and 0.72 in [8]. Moreover, the composite Z-score in [1] is 1.12 (inactive).
`CS(=O)(=O)CCOC(=O)C1=CC(CCCO)=CC(C2CC2)N(Cc2sc3ccccc3c2Cl)C=C1C(=O)OCCS(C)(=O)=O` (stereo not given): the composite z-score came to 1.01 with Albumin (Bos taurus); 0.398 in assay [2]; 0.0706 in assay [3]; 0.666 in [4]; 2.34 in assay [5]; 0.549 in assay [6]. Also, the composite z-score in the assay on Sam68 (KHDRBS1) was 1.07; in [7], -0.225; in assay [8], 0.648. For the same molecule, in assay [1], the composite Z-score was -0.0349 (inactive).
For the molecule `CC1CC/C=C\[C@H]2OC34C=CCN(C(C)C)C(=O)[C@H]3N(C(C)CO)C(=O)[C@@H]4C2C(=O)O1` (stereo not given in full), the composite z-score in the assay with Albumin (Bos taurus) is 0.702; in assay [2], -0.162; in assay [3], -0.115; in assay [4] it was 0.418; in assay [5], -0.406; in [6], -0.108. In addition, the composite z-score with Sam68 (KHDRBS1) was -0.26; in [7] it was -0.337; in assay [8], -0.0657. Also, the composite Z-score in [1] is 0.439 (inactive).
Regarding `O=C1NC(=O)C2C1C=CC(C(O)C(c1ccccc1)c1ccccc1)N2Nc1ccccn1` (stereo not given), the composite z-score with Albumin (Bos taurus) came to 0.26; in [2] it was 0.15; in assay [3], 0.256; in [4], 0.809; in assay [5], 0.899; in assay [6], 0.754. Moreover, the composite z-score with Sam68 (KHDRBS1) was -0.0644; in assay [7], 0.691; in assay [8] it was -0.516. Further, the composite Z-score in assay [1] is -0.212 (inactive).
As for `C=C(C(=O)CC[C@@H](OC(=O)c1cccnc1)c1cccc(OCCO)c1)C(C)C`, the composite z-score with Albumin (Bos taurus) is -0.176; in assay [2] it was 0.0286; in assay [3], -0.141; in assay [4], 0.14; in assay [5] it was -0.588; in [6], 1.3. Besides, the composite z-score is -0.588 in the assay on Sam68 (KHDRBS1), -0.114 in [7] and 0.297 in [8]. Besides, the composite Z-score in assay [1] is 0.437 (inactive).
Regarding `COCCOC(=O)N1C(=O)[C@@]2(c3cc(C#CCC(C(=O)OC)C(=O)OC)ccc31)[C@H](C(=O)N1CCc3cc(OC)c(OC)cc3C1)[C@H]1C(=O)O[C@H](c3ccccc3)[C@H](c3ccccc3)N1[C@@H]2c1ccccc1OCCO`, the composite z-score in the assay with Albumin (Bos taurus) was 0.329; in [2] it was 0.182; in assay [3], -0.106; in assay [4], 0.401; in [5], 0.977; in assay [6], 0.75. In addition, the values for the composite z-score (in the assay on Sam68 (KHDRBS1); in assay [7]; in assay [8]) were 1.3, 0.854 and 1.14, respectively. In addition, the composite Z-score in assay [1] was -0.331 (inactive).
For `COc1ccc(CCNC(=O)[C@@]2(C)c3ccccc3C(=O)N(Cc3ccc(OC(F)(F)F)cc3)[C@H]2c2ccc(CO)cc2)cc1`, the composite z-score with Albumin (Bos taurus) is -0.146; in assay [2] it was -0.104; in assay [3], -0.163; in assay [4] it was 0.611; in assay [5], 1.37; in assay [6], 0.687. Besides, the composite z-score was found to be 1.3 in the assay on Sam68 (KHDRBS1), 0.309 in [7] and 0.781 in [8]. The composite Z-score in assay [1] is 0.431 (inactive).
In the case of `COc1ccc(C(=O)Nc2ccc(CN3C(=O)[C@]4(O[C@H](CC(=O)N(CCO)Cc5ccccc5)[C@@H]([Si](C)(C)c5ccc(OC)cc5)[C@@H]4C)c4ccccc43)cc2)cc1`, the composite z-score with Albumin (Bos taurus) is -0.622; in assay [2], -0.0288; in assay [3] it was -0.193; in [4], 0.541; in assay [5] it was 1.58; in [6], 1.62. The composite z-score in the assay with Sam68 (KHDRBS1) was found to be 1.35; in assay [7], 1.18; in assay [8], 0.905. Also, the composite Z-score in assay [1] was -0.21 (inactive).
In the case of `C=C[C@H](OC)[C@@H](O)c1ccc(OC)c(O)c1`, the composite z-score with Albumin (Bos taurus) was 0.985; in [2] it was -0.557; in assay [3] it was -0.19; in assay [4] it was 0.145; in assay [5] it was -0.651; in assay [6] it was -0.0037. For the same molecule, the composite z-score in the assay with Sam68 (KHDRBS1) was -2.47; in assay [7], -1.01; in [8] it was -1.9. In assay [1], the composite Z-score is -0.272 (inactive).
